Measured values from PubChem BioAssay (NCI).
The panel holds about 83,000 compounds, 20% with a hit somewhere; the sample as a whole holds those more often.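 The endpoint reported here, percent growth, reads 100 for growth as untreated, 0 for no net growth and -100 for all cells dead.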 A number with no mark means an inactive call. The source made the active and inactive calls. The calls were made as follows: active = growth percent below 10; inactive = the rest.

Legend:
Test in all cases: NCI-60 one-dose screen, 48 h (100 = growth as untreated, 0 = no growth, -100 = all killed)
Conditions in all cases: 10 µM unless noted
NCI-H23 lung = system: NCI-H23 lung
NCI-H226 lung = system: NCI-H226 lung
NCI-H322M lung = system: NCI-H322M lung
HOP-62 NSCLC = system: HOP-62 NSCLC
NCI-H460 lung = system: NCI-H460 lung
HOP-92 NSCLC = system: HOP-92 NSCLC
NCI-H522 lung = system: NCI-H522 lung
A549/ATCC NSCLC = system: A549/ATCC NSCLC
786-0 renal = system: 786-0 renal
COLO 205 colon = system: COLO 205 colon

SMILES	growth (NCI-H23 lung)	growth (NCI-H226 lung)	growth (NCI-H322M lung)	growth (HOP-62 NSCLC)	growth (NCI-H460 lung)	growth (HOP-92 NSCLC)	growth (NCI-H522 lung)	growth (A549/ATCC NSCLC)	growth (786-0 renal)	growth (COLO 205 colon)
COc1ccc(/C=N\NC(=O)c2ccncc2)cc1O	93.8%	92.6%	99.3%	93%	109%	92.9%	81.4%	93.7%	93.7%	110%
CCN(CC)CCCNc1cc(OC)cc2nc3cc(Cl)ccc3nc12	-46.7% (active)	-20.8% (active)	-0.828% (active)	-47.3% (active)	-16.2% (active)	-9.1% (active)	-63.2% (active)	-52.4% (active)	2.95% (active)	-99.3% (active)
N=S(=O)(NC(=O)c1ccc(Cl)cc1Cl)c1ccc(Br)s1 (stereo not given)	102%	94.5%	118%	91%	85.8%	86.9%	103%	80.7%	89.9%	107%
COc1ccc(-c2nc(Nc3cc(C)[nH]n3)c3ccccc3n2)cc1	60.2%	41.2%	78.1%	43.2%	28.5%	3.24% (active)	8.31% (active)	23.9%	50%	3.04% (active)
O=C1OC2C(I)C3CC2C1C3c1ccccc1 (stereo not given)	94.8%	105%	139%	88.9%	117%	93.7%	110%	110%	95.2%	125%
Cc1cc(-c2nc3ccccc3s2)ccc1NC(=O)COc1ccc(Cl)cc1	79.7%	70.6%	106%	89.8%	92.8%	83.5%	87.8%	109%	93.4%	110%
COc1ccc(S(=O)(=O)NCCCNc2cc(-c3c(-c4cccc(OC)c4)nc4sccn34)ccn2)cc1	59.8%	37.7%	67.6%	80.6%	44.2%	62.1%	52.7%	42.9%	52.1%	35.8%
O=C(CN1CCN(c2cc3c(cc2F)c(=O)c(C(=O)N/N=C/c2ccccc2)cn3C2CC2)CC1)N/N=C\c1ccccc1	94.5%	81.3%	85.4%	109%	66.3%	76%	76.5%	69.9%	90.4%	99.6%
COc1ccc(-c2csc(NC(=O)CN3CCN(c4cc5c(cc4F)c(=O)c(C(=O)O)cn5C4CC4)CC3)n2)cc1	9.73% (active)	16%	17.1%	15.4%	3.8% (active)	-17.2% (active)	-9.19% (active)	9.1% (active)	24.4%	12.6%
c1c2c(cc3c1OCO3)Cc1cc3c(cc1Cc1cc4c(cc1C2)OCO4)OCO3	109%	105%	109%	109%	104%	96.7%	94.2%	91.6%	110%	114%
COc1ccc(OCC(=O)Nc2ccc(-c3nc4ccccc4s3)cc2C)cc1	69.3%	51%	94.7%	89.5%	95.5%	68.4%	61.6%	86.2%	88.8%	120%
CCN(CC)CC(C)(C)C(=O)/C=C/c1ccccc1	62.1%	63.5%	67.7%	90.6%	32.3%	34.7%	60.6%	80.3%	60%	53.4%
CCOC(=S)SCc1ccc(Cl)cc1	111%	101%	102%	101%	110%	49.3%	87.2%	80.4%	98%	145%
COC(=O)[C@H](C(C)C)n1c(=O)c2cc(OC)c(OC)cc2c2cnc3[nH]ccc3c21	62.1%	46.4%	48.5%	45.8%	41.2%	13.7%	62.8%	40.7%	52.9%	57.5%
O=[N+]([O-])c1cccc(C2CC(c3ccccc3)=Nc3ccccc3S2)c1 (stereo not given)	87.9%	96.6%	99.6%	98.5%	106%	91.1%	76.7%	88.6%	97.1%	98.9%
N#Cc1c(N)nc(N)nc1Nc1ccc(Br)cc1	102%	83.9%	89.9%	119%	96.7%	92.3%	70.9%	78.2%	123%	135%
Cn1c(=O)c2c(ncn2CC[N+](C)(C)C)n(C)c1=O	99.9%	93.2%	101%	92%	109%	110%	80.7%	91.7%	108%	103%
COc1ccc(-c2cc(/C=C3\C(=O)Nc4ccc(Cl)cc43)[nH]n2)cc1	63.1%	75.7%	77.3%	55.5%	37%	80.7%	9.37% (active)	35.7%	82.3%	37%
NCCN1CCN(c2nccc(-c3ccc4ccccc4c3)n2)CC1	87.2%	81.9%	54.4%	74.9%	17.6%	27.7%	81.3%	52.3%	47.6%	-78.1% (active)
Nc1nc2ccc(-c3nc4ccc5[nH]ncc5c4c4c3CCC4)cc2s1	24.2%	22.7%	25.8%	3.53% (active)	2.53% (active)	-4.3% (active)	-29.4% (active)	32.2%	25.6%	-2.69% (active)
O=C1c2cc3c(cc2-c2c1c1cc(Cl)c(Cl)cc1c(=O)n2C[C@H](O)CO)OCO3	-55.7% (active)	-62% (active)	-16% (active)	-54.3% (active)	-0.391% (active)	-31.9% (active)	-29% (active)	-47.3% (active)	-44.3% (active)	-39.4% (active)
CCN(CC)Cc1cc(Nc2c3ccc(Cl)cc3nc3c(C)cccc23)ccc1O	-75.5% (active)	-28.1% (active)	-25.6% (active)	-74.6% (active)	-78.1% (active)	-62.7% (active)	-77.2% (active)	-15.5% (active)	-91.6% (active)	-92.4% (active)
O=[N+]([O-])c1c(F)cccc1Nc1cccc(F)c1	104%	94.7%	108%	102%	107%	94.6%	92%	106%	93.9%	121%
C=C1CCC2C3(C)COC(c4ccccc4Br)OC3CCC2(C)C1C/C=C1/C(=O)OCC1OC(C)=O (stereo not given)	-47.7% (active)	-58.3% (active)	21.7%	11.5%	1.8% (active)	1.59% (active)	-52.7% (active)	22.7%	-72.8% (active)	-76.7% (active)
CN1C2CCC1/C(=C\c1ccc(Cl)cc1)C1=C2[C@@H](c2ccc(Cl)cc2)C(C#N)=C(N)O1 (stereo not given in full)	83.5%	88.2%	89.9%	88.9%	91.6%	70.4%	78.3%	83.1%	93.2%	87.5%
CN1CCN(Cc2ccc(NC(=O)c3cncc(C#Cc4cnc(N)c5cccnc45)c3)cc2C(F)(F)F)CC1	11.4%	-18.6% (active)	26.4%	-0.449% (active)	7.81% (active)	-26.2% (active)	28.4%	29%	32.8%	-20.5% (active)
CN[C@@]12CC3(C=CC(=O)C=C3)O[C@]1(Cc1ccc(OC)cc1)N(C)C(=O)N2	91%	89.4%	79.9%	114%	101%	94.4%	-23.6% (active)	74.4%	84.2%	47.3%
